# Source: PubChem BioAssay (National Center for Advancing Translational Sciences (NCATS))
# CHX counter – counter-screen hit for Shiga toxin inhibitors, cycloheximide; cell reporter, cycloheximide protein synthesis inhibition counterscreen; hit rate 12% among 300,000; max response, %; AID 2314; in the data active = max response mostly above about 13%, no sharp cut-off; inactive = mostly below about 14%; note: read at 38.3 µM for the half of the compounds with a filed dose
# Pf growth 48h – P. falciparum growth inhibition at 48 hours (one generation). P. falciparum luciferase growth in erythrocytes, 48 h. Potency, µM (top dose mostly 28.7 µM), most hits filed as inhibitors. hit rate 5.9% among 310,000. AID 504832
#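 Erythrocytes infected with P. falciparum carrying an integrated firefly luciferase reporter (2% hematocrit, 0.1% parasitemia final) were exposed to compounds in RPMI 1640 with 0.5% Albumax at 37 C, 5% CO2. Growth inhibition was scored as reduced luminescence.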
# Pf growth 96h – inhibits malaria parasite growth, 96 h; AID 504834; P. falciparum luciferase reporter growth, 96 h; Potency, µM (highest dose often 28.7 µM), hits mostly inhibitors; hit rate 6.9% among 320,000
#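 Compounds incubated with erythrocytes infected by luciferase-expressing P. falciparum (2% hematocrit, 0.05% parasitemia final) for 96 hours, 37 C in 5% CO2. Growth inhibition scored as decreased luciferase luminescence.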
# Shiga inhibitor – blocks Shiga toxin action in Vero cells; Vero cells, Shiga toxin protein synthesis inhibition reporter; inhibition, % at 38.7 µM; hit rate 9.2% among 290,000; in the data active = inhibition mostly above about 28%, no sharp cut-off; inactive = mostly below about 43%
# Numbers stand for hits; 0 = inactive; ? = inconclusive; - = no result shown; [ ] = dose if it differs, or a comment. This is a sample that favours compounds with a hit; in the whole collection about 21% have one here. Unless noted, calls come from the whole dose curve; as a rule, active = well fitted inhibition curve with a large enough effect; inconclusive = small, poorly fitted or top-dose-only effect, or another doubt; inactive = no such curve, though single readings can be large or run the other way.
SMILES,CHX counter,Pf growth 48h,Pf growth 96h,Shiga inhibitor
CCOCCCN1C(=O)C(=O)N(CC(=O)N2c3ccccc3NC(=O)CC2C)C1=O (stereo not drawn),-,0,0,-
CCCOc1ccc(CSc2ncn[nH]2)cc1,30,0,?,68
Cc1ccc(SCC(=O)Nc2nccs2)cc1,42,0,0,71
CN(CCOc1ccc(C=C2C(=O)NC(=O)NC2=O)cc1)c1ccccn1,26.6,0,0,0
COC(=O)c1c(-c2ccc(SC)cc2)sc2ccccc12,-,?,5.86µM,-
CCc1ccc(NC(=O)c2[nH]c(C)c(C(C)=O)c2C)cc1,42,0,0,56
CC12CCC(=O)N1C(C(=O)NNC(=O)c1ccc(F)cc1)CS2 (stereo not drawn),-,0,0,-
COC(=O)c1ccc(C(C(=O)NC2CCCCC2)N(Cc2ccc(F)cc2)C(=O)Cc2cccs2)cc1 (stereo not drawn),0,12µM,?,0
COc1ccc(Cn2nnnc2C(c2ccc(F)cc2)N2CCN(C3CCCC3)CC2)cc1 (stereo not drawn),0,?,0,0
CC(c1nc2ccccc2c(=O)[nH]1)N(C)c1ccc2ccccc2c1 (stereo not drawn),0,6.57µM,14.7µM,0
CCOC(=O)CC(=O)CSc1ncnc2c1nnn2-c1ccccc1,0,0,?,0
CCc1ccc(CCC(=O)Nc2nccs2)o1,34,0,-,60
C/C(=N\Nc1ccccc1[N+](=O)[O-])c1ccccc1O,40.7,0,0,90.2
Cc1c(CCC(=O)NC2CC2)c(=O)oc2c(C)c(O)ccc12,0,0,0,0
O=C(Cc1ccc(-c2ccccc2)cc1)N1CCOCC1,0,0,0,0
CCn1nnc2cc(C(=O)O)ccc21,0,0,0,0
CC1(C)OC1COc1c2ccoc2cc2oc(=O)ccc12 (stereo not drawn),0,0,0.37µM,0
O=C1C(Cc2ccccc2)Nc2ncnc(N3CCOCC3)c2N1Cc1ccc(Cl)cc1 (stereo not drawn),-,9.3µM,0,-
Brc1ccc(-c2csc(-c3ccncc3)n2)cc1,0,?,0,42
O=C(NCCc1ccccc1F)C1CCCN1S(=O)(=O)c1ccccc1 (stereo not drawn),0,0,0,0
CCCCc1c(O)nc(SCC(=O)c2ccccc2)n(-c2ccccc2)c1=O,0,0,0,0
Cc1ccc(N(Cc2cc3ccc(C)cc3[nH]c2=O)S(=O)(=O)c2ccccc2)cc1,0,?,0,0
CCC(C)NC(=O)c1ccc(C(=O)c2ccccc2)cc1 (stereo not drawn),40.3,0,0,70.6
CC(C)Cc1ccc(/C=C/C(=O)N2CCOCC2)cc1,46.2,0,0,55.9
CCCc1cc(=O)oc2cc(C)cc(OCC(=O)Nc3ccccn3)c12,20,0.93µM,0.66µM,0
SMILES,CHX counter,Pf growth 48h,Pf growth 96h,Shiga inhibitor
CC(C)(C)c1ccc(/C=C/C(=O)N2CCOCC2)cc1,65.5,0,0,113.2
c1cc(CNc2ccc3c(c2)OCCO3)ccn1,52.6,0,0,83.4
Nn1c(SCc2ccccn2)nncc1=O,0,0,12µM,0
Cc1cccc(N2CCN(C(=O)COc3cc(=O)n(C)c4ccccc34)CC2)c1C,0,11.7µM,?,0
CCN(CC(=O)NCc1ccc(F)cc1)C(=O)c1ccc(COc2ccccc2)cc1,52.2,0,0,99.0
Cc1cccc(Nc2cc(=O)n(C)c(=O)[nH]2)c1,0,0,?,0
O=C(O)c1cn(-c2ccccc2)nc1-c1ccc(F)cc1,0,0,0,0
CCCCCC[N+](C)(C)CCSSCC[N+](C)(C)CCCCCC,0,0,0,0
c1ccc(COc2ccc(-c3csnn3)cc2)cc1,60,0,0,60
O=C(c1cccs1)N1CCC(c2nc3c(nnn3Cc3ccccc3Cl)c(=O)[nH]2)CC1,0,10µM,0,0
COc1ccc(CNC(=O)c2ccc(Cn3cc(Cl)cn3)o2)cc1,0,0,0,0
O=C(c1cc2cc(Br)ccc2s1)N1CCOCC1,21,?,0,0
CCc1ccc(C(=O)CSc2ncn[nH]2)cc1,30,0,?,76
O=C(Nc1ccc2c(c1)OCO2)Nc1cnccn1,26.9,0,-,58.4
N/C(CN1CCCC1=O)=N\OC(=O)c1ccc(Cl)cc1,15,0,12µM,0
COc1ccc(C(=O)CSc2ncn[nH]2)cc1OC,0,0,0,0
Cc1cc2c(s1)c1c(C)nn(Cc3ccccc3F)c(=O)c1n2C,-,?,0,-
O=C(O)c1ccc(NC(=O)c2cn(-c3ccccc3)nc2-c2ccc(F)cc2)cc1,38.9,0,0,94.3
O=C(CSCc1c(Cl)cccc1Cl)Nc1nccs1,0,0,?,109
CCc1c(O)nc(N2CCN(Cc3ccccc3)CC2)[nH]c1=O,0,0,-,0
Cc1ccc(C)c(N2CCN(C(=O)COc3cc(=O)n(C)c4ccccc34)CC2)c1,0,?,0,0
COc1cccc(NC(=O)CCC2CCN(C(=O)c3ccc(C(C)=O)s3)CC2)c1,0,0,?,0
CCC[C@@H]1Cc2ccccc2N1C(C)=O,-,0,0,-
COc1ccc(/C=C/C(=O)N2CCOCC2)cc1OC,0,0,0,0
COc1ccc(C(CNCC(O)COc2c(C)ccc(C)c2C)N(C)C)cc1 (stereo not drawn),0,-,?,0
SMILES,CHX counter,Pf growth 48h,Pf growth 96h,Shiga inhibitor
COc1cccc(N=c2oc3ccccc3cc2-c2nc3ccccc3[nH]2)c1,37.7,?,?,63.4
COc1ccc(/C=C2\C(=O)ON=C2c2ccccc2)cc1,0,-,0,0
COc1ccc(CCNC(=O)c2[nH]c(C)c(C(C)=O)c2C)cc1,0,0,-,0
O=C(Cc1ccccc1F)c1ccc(O)cc1O,0,0,?,0
O=C(CSc1cccc[n+]1[O-])Nc1cc(S(=O)(=O)N2CCOCC2)ccc1N1CCOCC1,49.4,0,0,0
O=C(N1CCCC1)N1CCN(S(=O)(=O)c2ccccc2)CC1,0,0,0,0
O=C(NC1=NCCS1)c1ccc([N+](=O)[O-])cc1Cl,0,0,0,0
Cc1nc(N2CCN(Cc3ccccc3)CC2)[nH]c(=O)c1C,0,0,2.62µM,0
O=C(CCc1nc2ccccc2[nH]1)Nc1ccc2c(c1)OCCO2,0,0,1µM,0
Cc1ccc(C(=O)CSc2ncn[nH]2)cc1,20,0,?,0
CC1CCCCN1CCCNC(=O)c1cc(Br)c(Br)[nH]1 (stereo not drawn),0,0,0,0
COc1ccc(NC(=O)CCS(=O)(=O)c2ccc3c(c2)CCN3C(C)=O)cc1,0,0,12µM,0
O=C(NC1=NCCS1)c1ccc(N2CCCC2=O)cc1,0,0,0,0
CC(C)N(C(=O)CSc1nc2ccccc2n1Cc1ccccc1)C(C)C,0,?,0,0
Cc1ccc(-c2csc(-c3ccncc3)n2)cc1,26,?,0,96
O=C(Nc1cccc(OC(F)(F)F)c1)c1ccc(Br)o1,40.3,?,?,0
CCN(CC(=O)Nc1c(F)cccc1F)C(=O)c1cc(C)oc1C,-,?,0,-
O=C(/C=C/c1ccco1)N1CCc2ccccc21,29,0,0,59
